In PubChem BioAssay AID588674 (Broad Institute, 2011):
Hit rate of the full screen: of about 360,000 compounds, about 1,800 (0.5%) were called active.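 Rule for the calls: active = mean inhibition of at least 75% with every replicate also reaching 75%; inconclusive = mean inhibition at least 75% but some replicate below; inactive = mean inhibition below 75%.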 This excerpt belongs to a sample that is enriched for actives.

Experiment: reduction of Shn3 3'UTR firefly luciferase signal, primary screen, Schnurri-3 inhibitor project, cell-based, Clone20 osteoblasts, set 2 (AID 588674);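 note: 0% = median of neutral control wells and 100% = pilot-screen positive control compound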
Settings: Clone20 osteoblast Shn3 3'UTR firefly luciferase, 24 h; at 12.5 µM; hits give high values

inhibition, inactive:
COc1ccc(CC(N)c2csc(NC(=O)Cc3ccccc3)n2)cc1 (stereo unspecified) -16.8%, C/C=C(/C)C(=O)OC1Cc2c(ccc3ccc(=O)oc23)OC1(C)C (stereo unspecified) 17.3%, CCOc1ccc(NC(=S)N2CCCCCC2)cc1 -24.3%, CCOc1ccc(N(C)S(=O)(=O)c2cnc[nH]2)cc1 14%, C=CCSc1nc(N)cc(=O)[nH]1 15.2%, CCn1c(NCCc2ccc(OC)c(OC)c2)nc2c1c(=O)n(C)c(=O)n2C 63.1%, CN(Cc1ccc(C(F)(F)F)cc1)C(=O)[C@H]1O[C@@H](n2cnc3c(N)ncnc32)[C@H](O)[C@@H]1O 6.4%, O=C(Nc1nnc(-c2ccc(F)cc2)s1)c1c(F)cccc1Cl -31.5%, CC(C)C[C@H]1CNC(=S)N1C[C@H]1CCCN1C[C@H](Cc1ccc(O)cc1)N1C[C@H](Cc2ccc(O)cc2)N(CC2CCCCC2)C1=S 9.03%, COc1ccc(-n2c(C)nn(CC3CC3)c2=O)cc1 0.917%, CCN(CC)CCN(C(=O)c1ccc2c(c1)CCCC2)c1nc2c(OC)cccc2s1 18.3%, O=C(NCc1cccs1)c1ccc2c(c1)ncn2C1CCCC1 -25.6%, O=C(CCCCCn1c(=S)[nH]c2cc3c(cc2c1=O)OCO3)N1CCN(c2ccc(F)cc2)CC1 8.75%, COc1ccccc1NC(=O)COC(=O)Cc1ccc(S(=O)(=O)N2CCCCC2)s1 -14.6%, CC(=O)N1c2ccc(S(=O)(=O)N3CCC(C(=O)N4CCN(c5ccccc5)CC4)CC3)cc2CC1C (stereo unspecified) 74.2%, CCCCc1ccc(NC(=S)N2CCCC(CO)C2)cc1 (stereo unspecified) -84.4%, Cc1cc2nc(-c3ccco3)c(Cc3cccc(F)c3)n2c(C)c1Br 54.3%, CC1CN(c2nc(-c3ccccc3)nnc2-c2ccccc2)CC(C)O1 (stereo unspecified) 21%, CCOC(=O)C(=Cc1ccccc1)C(=O)c1ccccc1 40.1%, COc1ccccc1N1CCN(C(=O)C2Cc3ccccc3CN2C(=O)c2ccco2)CC1 (stereo unspecified) -11.8%, CC(=O)N1CCCc2cc(S(=O)(=O)CCC(=O)N3CCN(c4ccccc4)CC3)ccc21 -3.7%, O=C(NCc1ccc(F)cc1)c1cc(C2CCCCN2C(=O)c2cccs2)on1 (stereo unspecified) 4.41%, COc1ccc(NC(=O)C2Cc3c(-c4ccc5c(c4)OCO5)ccnc3O2)cn1 (stereo unspecified) 15.8%, CC(=O)Nc1ccc(C=CC(=O)c2ccc([N+](=O)[O-])cc2)cc1 9.91%, CC1COC2C(O1)N(S(C)(=O)=O)CCN2S(C)(=O)=O (stereo unspecified) 1.27%, CC(=O)Nc1c2c(nn1-c1cccc(C)c1)CSC2 -0.825%, CC(=O)Nc1ccc(N2C(=O)CCC2=O)cc1C -1.51%, CN(C)C(=O)c1ccc2c(c1)C1C3CCC(C3)C1C(c1ccccc1)N2 (stereo unspecified) -19.2%, S=C(NN=Cc1ccccn1)Nc1ccccn1 67.3%, COc1ccc(S(=O)(=O)N2CCCCCC2)cc1NC(=O)Cc1ccc(OC)c(OC)c1 6.94%, CS/C(=C\C(=O)c1ccco1)Nc1ccccc1Cl -15.1%, Cc1sc2ncnc(SCC(=O)NC3CCS(=O)(=O)C3)c2c1C (stereo unspecified) -6.98%, Cn1c(SCC(=O)N2CCOCC2)nnc1-c1ccc2ncccc2c1 -2.77%, O=C(O)C(=Cc1ccc([N+](=O)[O-])cc1)CCc1ccccc1 -2.04%, COC(=O)C1CCN(C(=O)NC2CC(=O)N(c3ccc4c(c3)OCCO4)C2)CC1 (stereo unspecified) -6.55%, CCNC(=S)N1CCN(c2ncccn2)CC1 -18.4%, COc1ccccc1N1CCN(/N=C\C(Br)=C\c2ccccc2)CC1 39.8%, CC(=O)CSc1nnc(CSc2ncccn2)n1C1CCCCC1 -0.19%, COc1ccccc1NC(=O)C(C)OC(=O)c1ccc(-n2cnnn2)cc1 (stereo unspecified) 1.76%, COc1ccc(C(c2nnnn2C2CCCC2)N2CCN(C/C=C/c3ccccc3)CC2)cc1 (stereo unspecified) 16.4%, CC12CCC(=O)C=C1CCC1C2C(O)CC2(C)C1CCC2(O)C(O)CO (stereo unspecified) 4.53%, Cc1ccc(S(=O)(=O)/N=C(/NC(=S)Nc2c(C)n(C)n(-c3ccccc3)c2=O)c2ccccc2)cc1 -6.62%, Cc1ccc(Cc2c(-c3ccco3)nc3ccc(Cl)cn23)cc1 2.12%, Cn1c(=O)c2c(ncn2CC(COCc2ccccc2Cl)OCc2ccccc2Cl)n(C)c1=O (stereo unspecified) 13%, CNS(=O)(=O)c1ccc2c(c1)[nH]c(=S)n2C 12.3%, CN1OC[C@@H]2CN(C(=O)c3cccc4ccccc34)[C@H](c3ccc(N4CCCCC4)cc3)C[C@@H]21 -9.07%, Cn1c2c(c(=O)n(C)c1=O)C1c3ccccc3OCC1C(C)(C)O2 (stereo unspecified) -0.463%, CC(CCc1ccccc1)NC(=O)COC(=O)c1ccc(F)cc1 (stereo unspecified) -0.45%, COc1ccc2cc(C3=CC(=O)C[C@H](c4ccc5c(c4)OCO5)C3)ccc2c1 -45.2%, COCCn1c(SC(C)C(=O)NC2CC2)nnc1-c1cccc(C)c1 (stereo unspecified) 1.3%, COc1ccc(NC(=O)C2Cc3c(-c4cccc(NC(C)=O)c4)ccnc3O2)cc1OC (stereo unspecified) 47.1%, CNS(=O)(=O)c1cccc(C(=O)OCCCC(=O)c2ccccc2)c1 41.8%, c1ccc(-c2nccc(-c3ccc(-n4cnc5ccccc54)cc3)n2)nc1 11.2%, CCNc1nc(NCC)nc(N(C)n2cnnc2)n1 4.63%, CN(C)C(=O)CCc1ccc2c3c([nH]c2c1)[C@]1(C)[C@@H](C(=O)N2CCOCC2)C[C@H](CC(=O)NCCc2ccccn2)C(=O)N1CC3 -11.8%, Cc1cc(C)cc(OCC(=O)Nc2ccc(S(=O)(=O)Nc3ccccn3)cc2)c1 6.49%, CCOc1cc(/C=N/Nc2cc(C)nc3ccc(C)cc23)ccc1O -7.54%, COc1cc(NC(=S)NCc2ccc(S(N)(=O)=O)cc2)cc(OC)c1 2.83%, O=C(CSC1=NS(=O)(=O)c2cc(F)ccc2N1)Nc1ccccc1F -17.3%, CC1=CC(=O)C=CC1(C)C(Cl)(Cl)Cl (stereo unspecified) 9.05%, COc1cncc(-c2cnc3sc(NCCc4ccccn4)nn23)c1 21.9%, COCCCNC(=O)Cn1cc(C(=O)C2CC2)c2ccccc21 11.6%, CN(C)C=NC(=O)c1cccn1-c1ncc(C(F)(F)F)cc1Cl -4.23%, CCc1ccc(NC2Nc3cc(C)nn3S2)cc1 (stereo unspecified) -59%, COc1ccc(C(C)(O)c2nc(-c3ccc(C)c(C)c3)cs2)cc1 (stereo unspecified) 8.01%, Cc1cccc(NC(=O)Cn2cc(C(=O)c3ccco3)c3ccccc32)c1 76.4%, COC(=O)c1c(NC(=O)c2ccc(S(=O)(=O)N3CCOCC3)cc2)sc2c1CCN(C(C)C)C2 -14%, O=C(NNc1ccccc1Cl)C(O)(c1cccc(C(F)(F)F)c1)c1cccc(C(F)(F)F)c1 20.3%, O=C(CCS(=O)(=O)c1ccccc1)NC1CCCC1 -23.2%, COc1cc(OC)cc(C(=O)NC2CCN(C(=O)N3c4ccccc4Sc4ccccc43)CC2)c1 38.1%, O=C(NC1=NCCS1)c1ccc(Cl)s1 -84.7%, CSc1ccccc1NC(=O)c1ccc2c(c1)CCN2S(C)(=O)=O -16.4%, COc1ccc(-c2ccc(C(=O)NCCN3CCOCC3)c3occc23)c(C)c1 12.3%, COc1ccc(C(N)c2csc(NC(=O)Nc3cccc(C(F)(F)F)c3)n2)cc1 (stereo unspecified) 11.3%, Cc1ccc(NC(=O)c2sccc2C)cc1[N+](=O)[O-] -83.1%, Cc1cc(C)nc(SC(C)C(=O)N/N=C/c2cccs2)n1 (stereo unspecified) 4.78%, O=C(CSc1nc2ccccc2c(=O)n1CCCO)N1CCc2ccccc21 3.09%, CNC(=O)c1cccc2nc3ccccc3nc12 -0.196%, O=C(CCl)Nc1cccc(CP(=O)(c2ccccc2)c2ccccc2)c1 -0.336%, CN(C)S(=O)(=O)c1ccc(C(=O)NCC(C)(C)N2CCOCC2)cc1 23%, COc1ccc(-c2c(C#Cc3ccsc3)c3cc(-c4ccc(CN5CCOCC5)cc4)ccc3n2C)cc1 10.2%, COc1ccccc1/C=C/C=N/n1c(-c2ccc(Cl)cc2Cl)n[nH]c1=S -1.5%, O=C(O)C1C2C=CC(O2)C1C(=O)Nc1ccccn1 (stereo unspecified) 1.15%, COc1ccc(C)cc1-n1nnnc1SCC(=O)c1cc(C)n(Cc2ccco2)c1C 3.21%, O=C(NCCOc1ccccc1)c1ccccc1F -74.7%, COc1ccc(C(=O)NCc2ccc(Cl)cc2)cc1S(=O)(=O)N1CCCC1 -1.61%

inhibition, active:
O=C(Cn1cc(C(=O)C2CC2)c2ccccc21)Nc1ccccc1Cl 87.4%, Cn1c(SCC(=O)N2CCCc3ccccc32)nc2ccccc2c1=O 86.2%, COc1ccc2c(c1OC)C(=O)OC2Nc1nc(-c2ccccc2)cs1 (stereo unspecified) 89.4%, O=C(Nc1ccccc1Cl)/C(Cl)=C(\Cl)S(=O)c1ccccc1 (stereo unspecified) 97.6%, CCn1c(/C=C/c2ccc([N+](=O)[O-])o2)nc2ccccc2c1=O 97.2%, CC[C@H]1CN2CCc3cc(OC)c(OC)cc3[C@@H]2C[C@@H]1C[C@H]1NCCc2cc(OC)c(OC)cc21 94.7%, O=C(CCl)Nc1ccc(Sc2ccc(NC(=O)CCl)cc2)cc1 96.4%, Cc1cccc(CS(=O)(=O)c2ncc(Cl)c(C(=O)Nc3ccc(F)cc3)n2)c1 95.8%, O=[N+]([O-])c1c(NCCO)cc(Sc2nc3ccccc3s2)c2nonc12 93.7%, O=C(CSc1c2c(nc3ccc(Cl)cc13)CCCC2)NCc1ccco1 89.8%, Oc1ccc2ccccc2c1N=Nc1nccs1 93.2%, Cc1ccc(CS(=O)(=O)c2ncc(Cl)c(C(=O)Nc3nnc(C)s3)n2)cc1 98.8%, COc1cc(SC)ccc1C(=O)Nc1nc(C)cs1 86.2%, CCN(CC)c1ccc(/C=N/Nc2nc(C)cc(C)n2)c(O)c1 89.4%, COc1ccc(NC(=O)/C(Cl)=C(/Cl)S(=O)Cc2ccc(C)cc2)cn1 (stereo unspecified) 96.6%, Cc1cccc(NC(=O)c2nc(S(=O)(=O)Cc3ccccc3)ncc2Cl)c1 96.9%, C[C@@H]1C[C@@H]2O[C@H]2/C=C\C=C\C(=O)Cc2c(Cl)c(O)cc(O)c2C(=O)O1 86.9%, C=CCn1c(C)cc(C2=NNC(=NCC)SC2)c1C 91%, CCOC(=O)c1c(C)[nH]c2c1-c1ccccc1C(=O)C2=O 95.4%, Cn1cccc1Cc1nnc(SCC(=O)NCCc2ccccc2)n1-c1ccc(F)cc1 87.9%
